Experimental data as given in PubChem BioAssay AID1159580 (chemical genetic matrix, 2015).
Values joined by “and” are separate entries in the source; they are usually repeats but may differ in a detail not shown here. Equal entries are not always repeated. About 2,000 (36%) of roughly 5,500 compounds were called active. Not shown: some 18% with an inconclusive outcome. Rule as the data show it: active = normalized growth mostly below about 0.91 (no sharp cut-off); inconclusive = no clear call, values can overlap the other calls; inactive = mostly above about 0.92. The list shows a part of the results.

Assay: chemical genetic growth profiling, strain panel (AID 1159580);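 also: tested at 20 µM; growth read once vehicle control cultures reached saturation at 30 °C; 1 = growth at the plate median or of vehicle wells; lower values mean less growth of the strain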
Conditions: S. cerevisiae deletion strains, growth OD

Measured: normalized growth

Cc1cc(N)c2ccccc2[n+]1CCCCCCCCCC[n+]1c(C)cc(N)c2ccccc21
active: locus YAL013W, strain DEP1, active compounds read low 0.0603 | locus YAL021C, strain ccr4, active compounds read low 0.0693 | locus YAL026C, strain drs2, active compounds read low 0.0714 | locus YAL030W, strain snc1, active compounds read low 0.0625 | locus YAL040C, strain CLN3, active compounds read low 0.0761 | locus YBL061C, strain skt5, active compounds read low 0.066 | locus YBR009C, strain hhf1, active compounds read low 0.0696 | locus YBR021W, strain FUR4, active compounds read low 0.0907 | locus YBR023C, strain chs3, active compounds read low 0.0647 | locus YBR171W, strain sec66, active compounds read low 0.0836 | locus YBR229C, strain ROT2, active compounds read low 0.0499 | locus YBR231C, strain swc5, active compounds read low 0.0655 | locus YBR279W, strain paf1, active compounds read low 0.105 | locus YCL011C, strain gbp2, active compounds read low 0.0611 | locus YCL016C, strain dcc1, active compounds read low 0.0686 | locus YCL029C, strain bik1, active compounds read low 0.0664 | locus YCL061C, strain MRC1 (second series), active compounds read low 0.0482 | locus YCL061C, strain MRC1, active compounds read low 0.0691 | locus YCL069W, strain vba3, active compounds read low 0.0657 | locus YCR088W, strain abp1, active compounds read low 0.0654 | locus YDL005C, strain med2, active compounds read low 0.0789 | locus YDL035C, strain GPR1, active compounds read low 0.0543 | locus YDL040C, strain nat1, active compounds read low 0.0635 | locus YDL074C, strain BRE1, active compounds read low 0.0853 | locus YDL101C, strain DUN1, active compounds read low 0.0584 | locus YDL134C, strain PPH21, active compounds read low 0.0503 | locus YDL185W, strain tfp1, active compounds read low 0.0607 | locus YDL192W, strain arf1, active compounds read low 0.0659 | locus YDR001C, strain nth1, active compounds read low 0.0643 | locus YDR069C, strain doa4, active compounds read low 0.0664 | locus YDR101C, strain arx1, active compounds read low 0.0626 | locus YDR137W, strain rgp1, active compounds read low 0.0886 | locus YDR150W, strain NUM1, active compounds read low 0.0524 | locus YDR159W, strain sac3, active compounds read low 0.0966 | locus YDR162C, strain NBP2, active compounds read low 0.0484 | locus YDR195W, strain ref2 0.14 | locus YDR297W, strain sur2, active compounds read low 0.0628 | locus YDR318W, strain mcm21, active compounds read low 0.0702 | locus YDR334W, strain swr1, active compounds read low 0.0697 | locus YDR335W, strain msn5, active compounds read low 0.0637 | locus YDR363W, strain ESC2, active compounds read low 0.0798 | locus YDR388W, active compounds read low 0.0589 | locus YDR392W, strain spt3, active compounds read low 0.104 | locus YDR502C, strain sam2, active compounds read low 0.066 | locus YEL003W, strain gim4, active compounds read low 0.0587 | locus YEL037C, strain rad23, active compounds read low 0.06 | locus YEL061C, strain CIN8 (second series), active compounds read low 0.066 | locus YEL061C, strain CIN8, active compounds read low 0.0508 | locus YER002W, strain NOP16, active compounds read low 0.0717 | locus YER015W, strain faa2, active compounds read low 0.064 | locus YER016W, strain bim1, active compounds read low 0.0649 | locus YER110C, active compounds read low 0.0798 | locus YER111C, strain swi4, active compounds read low 0.0774 | locus YER155C, strain BEM2 (second series), active compounds read low 0.0923 | locus YER155C, strain BEM2, active compounds read low 0.0729 | locus YER167W, strain BCK2, active compounds read low 0.0524 | locus YFR010W, strain ubp6, active compounds read low 0.0738 | locus YGL078C, strain dbp3, active compounds read low 0.0809 | locus YGL086W, strain mad1, active compounds read low 0.0599 | locus YGL167C, strain pmr1, active compounds read low 0.0819 | locus YGL173C, strain kem1, active compounds read low 0.0682 | locus YGL227W, strain vid30, active compounds read low 0.0671 | locus YGL240W, strain doc1, active compounds read low 0.0823 | locus YGL248W, strain PDE1, active compounds read low 0.0477 | locus YGL253W, strain hxk2, active compounds read low 0.0575 | locus YGR078C, strain PAC10, active compounds read low 0.0515 and 0.0686 | locus YGR135W, strain pre9, active compounds read low 0.0652 | locus YGR229C, strain SMI1, active compounds read low 0.0559 | locus YGR252W, strain gcn5, active compounds read low 0.156 | locus YHR013C, strain ard1, active compounds read low 0.116 | locus YHR027C, strain rpn1, active compounds read low 0.0661 | locus YHR030C, strain SLT2, active compounds read low 0.0523 | locus YHR079C, strain IRE1 (second series), active compounds read low 0.0634 | locus YHR094C, strain hxt1, active compounds read low 0.0669 | locus YHR129C, strain ARP1, active compounds read low 0.087 | locus YHR142W, strain chs7, active compounds read low 0.0778 | locus YHR200W, strain rpn10, active compounds read low 0.0666 | locus YIL066C, strain RNR3, active compounds read low 0.0524 | locus YIL073C, strain SPO22, active compounds read low 0.118 | locus YIL125W, strain kgd1, active compounds read low 0.0847 | locus YIR030C, strain dcg1, active compounds read low 0.0641 | locus YJL092W, strain hpr5, active compounds read low 0.062 | locus YJL095W, strain BCK1 (second series), active compounds read low 0.0654 | locus YJL095W, strain BCK1, active compounds read low 0.0618 | locus YJL115W, strain asf1, active compounds read low 0.0762 | locus YJL129C, strain trk1, active compounds read low 0.0876 | locus YJL134W, strain LCB3, active compounds read low 0.0487 | locus YJL154C, strain vps35, active compounds read low 0.0637 | locus YJL164C, strain tpk1, active compounds read low 0.0693 | locus YJL166W, strain qcr8, active compounds read low 0.0646 | locus YJL168C, strain set2, active compounds read low 0.064 | locus YJL187C, strain SWE1 (second series), active compounds read low 0.0504
